Source: PubChem
HT1080-NT tox = qHTS for induction of synthetic lethality in tumor cells producing 2HG: qHTS for the HT-1080-NT fibrosarcoma cell line; HT-1080-NT fibrosarcoma viability, CellTiter-Glo ATP luminescence, 48 h; Potency, µM (top dose mostly 46.1 µM), for inactives: at the top dose activity, negative = less viability, actives largely listed as cytotoxic; 1.6% of 360,000 active;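 note: NT is the 2HG producing partner of a matched IDH1 knockdown line; potency is the fitted concentration of half-maximal effect; 0% = DMSO-treated cells and -100% = media-only wells without cells; nearly all actives have a fitted effect of over 55% in size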
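HT-1080-NT; 750 cells/well; 5% FBS RPMI; 48 h compound, 37 degrees C; CellTiter-Glo luminescence; curve fitting and curve-class assignment.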
HT1080 IDH1KD tx = qHTS for induction of synthetic lethality in tumor cells producing 2HG: qHTS for the HT-1080-IDH1KD cell line; 2% of 360,000 active; AID 686971, 2013; HT-1080 IDH1 knockdown viability, ATP luminescence, 48 h; Potency, µM (doses to about 46.1 µM), without a hit: top-dose activity, negative = toxicity, most hits filed as cytotoxic;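 note: potency is the fitted concentration of half-maximal effect; 0% = DMSO wells and -100% = cell-free medium wells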
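Using the IDH1-knockdown HT-1080 line run in the same batch and compound series as the NT line, viability after 48 h at 37 °C was determined by CellTiter-Glo luminescence and expressed as % activity.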
12-LOX inh = Primary qHTS assay for inhibitors of human arachidonate 12S-lipoxygenase (ALOX12): Round 2 | Polyunsaturated fatty acid lipoxygenase ALOX12 (Homo sapiens), P18054 | 1.1% of 580,000 active | Potency, µM (series often up to 108 µM), for the others: at the top dose activity change, negative = inhibition, usual class: inhibitors | purified 12hLO, xylenol orange hydroperoxide absorbance; note: potency is the fitted concentration of half-maximal effect
Target sequence (P18054 whole entry, looked up): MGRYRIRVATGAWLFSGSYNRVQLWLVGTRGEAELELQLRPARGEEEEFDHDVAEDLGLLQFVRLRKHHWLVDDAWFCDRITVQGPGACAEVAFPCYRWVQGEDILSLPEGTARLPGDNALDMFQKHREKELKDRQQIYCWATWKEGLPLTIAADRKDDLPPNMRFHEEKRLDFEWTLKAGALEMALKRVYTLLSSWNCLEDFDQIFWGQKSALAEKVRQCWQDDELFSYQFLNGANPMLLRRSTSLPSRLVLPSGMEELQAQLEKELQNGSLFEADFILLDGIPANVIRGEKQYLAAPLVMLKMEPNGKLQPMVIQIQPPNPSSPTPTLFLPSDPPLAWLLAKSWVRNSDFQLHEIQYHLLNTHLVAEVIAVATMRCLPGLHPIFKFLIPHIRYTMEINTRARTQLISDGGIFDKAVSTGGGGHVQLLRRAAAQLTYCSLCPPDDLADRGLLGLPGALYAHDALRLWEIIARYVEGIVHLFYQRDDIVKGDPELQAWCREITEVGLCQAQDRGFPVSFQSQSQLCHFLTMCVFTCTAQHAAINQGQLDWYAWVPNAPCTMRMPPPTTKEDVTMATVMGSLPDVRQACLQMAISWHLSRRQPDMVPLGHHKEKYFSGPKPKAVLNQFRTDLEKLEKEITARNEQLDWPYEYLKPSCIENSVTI
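Purified human 12hLO (150 nM final) in 25 mM Hepes, 0.01% Triton X-100, pH 7.0 was preincubated 15 min at room temperature with compound. Then 40 uM arachidonic acid was added, 30 min. Hydroperoxide was read by Fe-XO absorbance ratio 573/405 nm.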
DT40 TDP1 CPT = qHTS for Inhibitors of human tyrosyl-DNA phosphodiesterase 1 (TDP1): qHTS in cells in presence of CPT | chicken DT40 Tdp1-/-;hTDP1 cells + 20 nM CPT, ATP luminescence, 48 h | 12% of 420,000 active | Potency, µM (titrated, usually from 46.2 µM), for the others: at the highest dose activity change, negative = growth inhibition, actives largely listed as inhibitors; note: potency is the fitted concentration of half-maximal effect; nearly all actives have a fitted effect of over 55% in size
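Cell growth measured by CellTiter-Glo luminescence after a minimum 48 h, 37 C compound exposure with 20 nM CPT in Tdp1-knockout DT40 cells stably expressing hTDP1, seeded 400/well; qHTS titration format.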
DT40 TDP1 no CPT = qHTS for Inhibitors of human tyrosyl-DNA phosphodiesterase 1 (TDP1): qHTS in cells in absence of CPT; DT40 Tdp1-/- hTDP1 cells, no CPT, ATP luminescence, 48 h; 15% of 420,000 active; Potency, µM (highest dose often 46.2 µM), for inactives: at the top dose activity change, negative = growth inhibition, hits mostly inhibitors; note: potency is the fitted concentration of half-maximal effect; nearly all actives have a fitted effect of over 55% in size
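Growth kinetics read by CellTiter-Glo luminescence after ≥48 hr at 37 °C. Cells: DT40 Tdp1-/- stably carrying human TDP1, 400 per well, compound exposure in the absence of CPT (DMSO vehicle).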
IL1B secr inh = qHTS for Inhibitors of Inflammasome Signaling: IL-1-beta AlphaLISA Primary Screen; THP-1 LPS/ATP IL-1B secretion, AlphaLISA, 16 h; stronger effect = lower value; activity change, % at 57.5 µM; 4.7% of 360,000 active; AID 743279, 2014; in the data active = activity change below about -50%; inconclusive = mostly about -30% to -49%
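Secreted IL-1B measured by AlphaLISA bead assay after 16 h compound exposure of THP-1 cells; compounds (final up to 57.5 uM) added 1 h before LPS (250 ng/mL) and ATP (1.25 mM) stimulation; lower signal means less secretion.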
* hit, by the source's call; ? = inconclusive; . = no result shown; ! = not active in a repeat; [ ] = dose if it differs, or a comment. Only a selection was taken, and hits are over-represented in it overall. Unless noted, calls come from the whole dose curve; as a rule, active = well fitted curve in the direction sought with a large enough effect; inconclusive = small, poorly fitted or top-dose-only effect, or another doubt; inactive = no such curve, though single readings can be large; an effect the other way counts as inactive or inconclusive. Unless noted, % is set by controls: 0 for no effect and ±100 for the full control effect.

SMILES | HT1080-NT tox | HT1080 IDH1KD tx | 12-LOX inh | DT40 TDP1 CPT | DT40 TDP1 no CPT | IL1B secr inh
CCCN1CCN(CCCNC(=O)c2ccc3c(c2)sc2nc(-c4ccc(OCC)cc4)cn23)CC1 | . | . | 1% | 1.8µM* | 2.9µM* | .
CC1CCN(CC(=O)Nc2ccc(S(=O)(=O)N3CCCC(C)C3)cc2)CC1 (configuration not stated) | -8% | -8% | ? | ? | -12% | -51*
Cc1ccc(OCC(=O)Nc2ccc3c(c2)CCC3)c(C(=O)c2cc(C#N)c(=O)n(C3CC3)c2)c1 | . | . | 2% | . | . | .
COc1cc(OC)c2c(-c3cccc(-c4ccc(C(F)(F)F)cc4)c3)cc(=O)oc2c1 | 7% | 3% | ? | 4.6µM* | 2.6µM* | 115
COc1ccc(C(=O)NCCSCc2ccccc2Cl)cc1OC | -8% | -11% | 50µM* | -12% | ? | -6
COc1cc(C)ccc1OCc1cc(C(=O)N2C[C@H]3CC[C@H]2C3)no1 | -2% | 9% | -19% | -3% | 10% | 5
COc1cc(/C=C/C(=O)OCC(=O)NCCc2ccccc2)cc(OC)c1OC | -4% | -4% | -8% | 1% | -4% | 17
COc1cc(OC)c2c(-c3cccc(-c4sccc4C(C)=O)c3)cc(=O)oc2c1 | 4.1µM* | 3.7µM* | 1% | 3.7µM* | 4.1µM* | 27
Cc1ccc(S(=O)(=O)N(Cc2cc3ccccc3[nH]c2=O)c2cccc(C)c2)cc1 | 4% | 9% | 1% | 10µM* | 7.3µM* | 18
COc1ccccc1N1CCN(Cc2cnc3ccc(Cl)cn23)CC1 | 9% | -1% | 26% | 23µM* | 13µM* | 22
Nc1c(C(=O)Nc2ccc3c(c2)OCCO3)nnn1Cc1ccc(Cl)cc1 | -17% | -7% | -30% | -17% | -22% | 4
O=C(NC1CCCc2ccccc21)C1CCN(c2c3c(nc4ncnn24)CCC3)CC1 (configuration not stated) | 2% | -21% | -4% | ? | ? | -6
CCOC(CNC(=O)c1ccc(N2CCc3ccccc32)c([N+](=O)[O-])c1)OCC | -1% | -1% | 6% | 21µM* | 18µM* | -19
Cc1ccc(C(CNC(=O)c2cc(=O)c3cc(Cl)ccc3o2)N2CCN(C)CC2)o1 (configuration not stated) | . | . | 0% | . | . | .
Cc1cc(NC(=O)CSc2nc3ccccc3[nH]2)n(-c2ccccc2)n1 | -1% | -11% | 42% | ? | ? | 0
O=C(c1cc(=O)c2ccccc2o1)N(Cc1ccccc1)Cc1ccccc1 | . | . | 3% | . | . | .
O=C(/C=C/c1ccc(O)c(O)c1)OCCc1ccccc1 | ? | ? | 11µM*! | 1.5µM* | 1µM* | -25
COc1ccccc1Nc1nc(N)nc(CCl)n1 | 23µM* | 12µM* | 0% | 18µM* | 13µM* | -100*
Cc1nccc(-c2cccc(C(=O)O)c2)n1 | . | . | -8% | . | . | .
O=C(C[n+]1ccc(Cc2ccccc2)cc1)Nc1ccc([N+](=O)[O-])cc1Cl | -4% | 1% | -30% | ? | 15µM* | ?
COc1cccc(CN(C)C(=O)CN2CCCC2c2ccc3c(c2)OCCO3)c1OC (configuration not stated) | . | . | 0% | . | . | .
CC(=O)N1CC2(Cc3ccccc31)CN(C(=O)c1ccccc1Cl)C2 | . | . | 39% | . | . | .
CC(=O)Nc1ccc(S(=O)(=O)N2C[C@@H]3C[C@H](C2)c2c(-c4ccc(OC(F)(F)F)cc4)ccc(=O)n2C3)cc1 | . | . | 22% | . | . | .
Cc1cccc(CCNC(=O)CN(c2ccc(C(C)C)cc2)S(=O)(=O)c2c(C)nn(C)c2C)c1 | . | . | -3% | ? | 16µM* | .
Cc1ccc2ccccc2c1C(O)c1ncc(-c2ccc(Cl)cc2)[nH]1 (configuration not stated) | ? | ? | ? | ? | 8.2µM* | 13
SMILES | HT1080-NT tox | HT1080 IDH1KD tx | 12-LOX inh | DT40 TDP1 CPT | DT40 TDP1 no CPT | IL1B secr inh
CCN(CC)S(=O)(=O)c1ccc(C(=O)Nc2nnc(NC(=S)Nc3ccccc3)s2)cc1 | -25% | ? | ? | ? | 23µM* | 5
CCc1ccc2ncc(S(=O)(=O)c3ccc(Cl)cc3)c(N3CCN(CC)CC3)c2c1 | . | . | -30% | ? | 16µM* | .
Clc1ccccc1-c1nc(NC2CCNCC2)c2ccccc2n1 | . | . | ? | 10µM* | 26µM* | .
Cc1ccc(Cc2c(-c3ccc(C)cc3)nc3ccc(Br)cn23)cc1 | ? | -29% | 10µM* | 21µM* | 23µM* | 47
CCOc1ccc(NC(=O)Cn2c(Nc3cc(C)cc(C)c3)nc(C)cc2=O)cc1 | . | . | 35µM* | . | . | .
COc1ccc(C/C(N)=N/n2cnnc2)cc1 | 2% | 3%[9.24 µM] | 11% | -3% | -12% | 12
COc1ccccc1-c1cc(C(F)(F)F)nc(S(=O)(=O)CCCC(=O)N2CCOCC2)n1 | 16µM* | 16µM* | 0% | 2.6µM* | 2.3µM* | -118*
CSc1cccc(NC(=O)N[C@H]2CCN(C(=O)c3cccn3C)[C@@H]2C(=O)N[C@H]2CCCNC2=O)c1 | . | . | 27% | . | . | .
CC(=O)c1cccc(NC(=O)c2n[nH]c(=O)c3ccccc23)c1 | . | . | -74% | . | . | .
CCc1ccc(NC(=O)CCn2nc(C)c(S(=O)(=O)N3CCCCC3)c2C)cc1 | -3% | -7% | 0% | 23µM* | 18µM* | -15
COCCNC(=O)[C@@H]1C[C@H](Oc2cccnc2)CN1C(=O)c1ocnc1C | . | . | 29% | . | . | .
O=C(NCc1ccccc1)C(CCc1ccccc1)n1c(=O)c(-c2cc3ccccc3[nH]2)nc2ccccc21 (configuration not stated) | ? | ? | 3% | 13µM* | 9.2µM* | 22
COc1cccc(S(=O)(=O)N(C)C[C@@H]2Oc3ncc(C#CCN(C)C)cc3C(=O)N([C@H](C)CO)C[C@H]2C)c1 | 5% | 4% | 7% | -21% | ? | -16
Cc1cc(C)c2nccc(C)c2c1 | . | . | . | -12% | 3% | .
Cn1c(=O)c2c(nc(NCc3ccccc3)n2CC(O)CO)n(C)c1=O (configuration not stated) | . | . | 3% | . | . | .
CCN(C(=O)/C=C/c1cc(OC)c(OC)c(OC)c1)C1CCCCC1 | -1% | 1% | -32% | ? | ? | -11
Cc1cccc(N2C(=O)CS(=O)(=O)C23C(=O)N(Cc2c(F)cccc2Cl)c2ccccc23)c1 (configuration not stated) | . | . | -10% | 21µM* | 23µM* | .
